Reference: the supplement of paper PMC6609913
Counter-ions that a name gives are not always drawn. ± gives the standard deviation of the averaged measurements. Whole data set: some 1,300 compounds, median “normalised cell viability” near 1, cut for the lowest 2% near 0.15. What follows is part of a selection rich in the lowest values, with near analogues and random picks from the rest.

Tested on: V-C8 + BRCA2 (BRCA2-proficient hamster cells)
Assay: normalised cell viability (fraction of plate median); higher = more viable cells (less toxic)
Settings: 5 µM
How it was run: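 In two screens, library drugs at 5 μM were given for 3 days (screen 1) or 6 days (screen 2) to hamster V-C8 cells without BRCA2 and V-C8 cells with BRCA2 restored, seeded 24 h earlier in 96-well plates. A resazurin assay gave the cell viability readout, expressed as modified robust per cent of sample against the plate median, with triplicate wells averaged.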

Row | Compound | normalised cell viability (treatment time: 3 days) | normalised cell viability (treatment time: 6 days)
1 | Cc1onc(-c2ccccc2)c1C(=O)N[C@@H]1C(=O)N2[C@@H]1SC(C)(C)[C@@H]2C(=O)O [Oxacillin sodium] | 1.04 ± 0.042 | 0.989 ± 0.025
2 | CC(C)/N=c1\cc2n(-c3ccc(Cl)cc3)c3ccccc3nc-2cc1Nc1ccc(Cl)cc1 [Clofazimine] | 0.274 ± 0.021 | 0.346 ± 0.037
3 | CCCOc1ccc2[nH]c(NC(=O)OC)nc2c1 [Oxibendazol] | 0.18 ± 0.0021 | 0.194 ± 0.0035
4 | CCCC(=O)Nc1ccc(OCC(O)CNC(C)C)c(C(C)=O)c1 (stereo unspecified) [Acebutolol hydrochloride] | 0.99 ± 0.034 | 1.04 ± 0.012
5 | COc1cc(OC)c(C(=O)CCCN2CCCC2)c(OC)c1 [Buflomedil hydrochloride] | 1.04 ± 0.096 | 1.07 ± 0.025
6 | Cn1cnc([N+](=O)[O-])c1Sc1ncnc2[nH]cnc12 [Azathioprine] | 0.93 ± 0.032 | 0.93 ± 0.045
7 | CN(Cc1ccc(C(C)(C)C)cc1)Cc1cccc2ccccc12 [Butenafine Hydrochloride] | 1.06 ± 0.05 | 0.982 ± 0.048
8 | CN1C2CCCC1CC(NC(=O)c1nn(C)c3ccccc13)C2 (stereo unspecified) [Granisetron] | 1.03 ± 0.036 | 1.01 ± 0.017
9 | O=C1C=CC(=O)c2c1ccc1c2ccc2ccccc21 [Chrysene-1,4-quinone] | 1.024 ± 0.0027 | 1 ± 0.11
10 | CC=CC1=C(C(=O)O)N2C(=O)[C@@H](NC(=O)[C@H](N)c3ccc(O)cc3)[C@H]2SC1 [Cefprozil] | 0.951 ± 0.071 | 0.908 ± 0.072
11 | CC(C)(C)NCC(O)c1cc(O)cc(O)c1 (stereo unspecified) [Terbutaline hemisulfate] | 0.45 ± 0.037 | 0.5206 ± 0.0045
12 | CNNCc1ccc(C(=O)NC(C)C)cc1 [Procarbazine hydrochloride] | 0.879 ± 0.049 | 0.956 ± 0.099
13 | CC(C)(O/N=C(\C(=O)N[C@@H]1C(=O)N2C(C(=O)[O-])=C(C[n+]3ccccc3)CS[C@H]12)c1csc(N)n1)C(=O)O [Ceftazidime pentahydrate] | 1.03 ± 0.011 | 1 ± 0.039
14 | COC(=O)Nc1nc2cc(C(=O)c3ccc(F)cc3)ccc2[nH]1 [Flubendazol] | 0.168 ± 0.017 | 0.167 ± 0.0085
15 | CN1CCC(OC(c2ccccc2)c2ccccc2)CC1 [Diphenylpyraline hydrochloride] | 0.976 ± 0.11 | 1.04 ± 0.037
16 | CNC(=O)c1c(I)c(C(=O)NCC(=O)Nc2c(I)c(C(=O)O)c(I)c(C(=O)NCCO)c2I)c(I)c(N(C)C(C)=O)c1I [Ioxaglic acid] | 1 ± 0.058 | 1.11 ± 0.086
17 | N[C@H]1CONC1=O [(S)-(-)-Cycloserine] | 1.04 ± 0.043 | 0.917 ± 0.29
18 | COC(=O)C1=C(C)NC(C)=C(C(=O)OC2CCCN(Cc3ccccc3)C2)C1c1cccc([N+](=O)[O-])c1 (stereo unspecified) [Benidipine hydrochloride] | 0.988 ± 0.065 | 0.97 ± 0.04
